Results as given in the supplement of paper PMC3334620.
Whole data set: some 33,000 sequences, median “E-score (-0.5 to 0.5)” near -0.0014, cut for the highest 2% near 0.25. The full list was thinned out, with the highest values kept by preference.

target: T1, Cad1 (UniProt P24813); assay: PBM E-score (8-mer binding enrichment) (E-score (-0.5 to 0.5)); higher = stronger / more preferred TF binding; settings: protein concentration: 100 nM; construct: GST-full length
T1 sequence: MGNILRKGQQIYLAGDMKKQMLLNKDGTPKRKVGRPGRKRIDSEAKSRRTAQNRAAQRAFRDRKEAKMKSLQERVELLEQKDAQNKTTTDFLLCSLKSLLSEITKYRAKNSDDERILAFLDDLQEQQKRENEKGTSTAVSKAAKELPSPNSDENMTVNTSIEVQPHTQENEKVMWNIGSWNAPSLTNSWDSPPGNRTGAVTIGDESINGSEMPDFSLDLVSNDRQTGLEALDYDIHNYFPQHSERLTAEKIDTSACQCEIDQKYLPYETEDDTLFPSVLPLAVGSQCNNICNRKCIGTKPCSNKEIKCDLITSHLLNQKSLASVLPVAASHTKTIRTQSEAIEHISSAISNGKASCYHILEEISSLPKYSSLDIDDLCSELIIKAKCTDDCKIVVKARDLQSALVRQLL
Experimental: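 Universal 'all 10-mer' protein binding microarrays (Agilent AMADID 015681) probed with GST-tagged S. cerevisiae TFs (full-length or DBD) made by in vitro transcription/translation (PURExpress), about 100-200 nM. Bound TF was detected with fluorescent anti-GST. Each ungapped 8-mer (which stands for itself and its reverse complement) is scored by the PBM enrichment score (E-score), a modified Wilcoxon-Mann-Whitney statistic from -0.5 to +0.5, computed with the Universal PBM Analysis Suite. Scale: above 0.35 generally sequence-specific binding.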

| Sequence | PBM E-score |
| --- | --- |
| ACTGACAC | -0.0887 |
| CTCCGGAA | 0.00101 |
| ATATTATA | 0.164 |
| ATTAACTA | -0.00319 |
| AATCGGAA | 0.211 |
| GACTAACA | 0.218 |
| AATATCCT | -0.0122 |
| CCAGCTGA | 0.155 |
| AAGGCACA | -0.0665 |
| ACAGACCC | -0.211 |
| AATTCGGT | 0.266 |
| CACCGAAA | 0.12 |
| ATGTAACG | 0.257 |
| AAACGAAC | 0.0751 |
| CTGATTAC | 0.334 |
| CCGGTCTC | -0.161 |
| ATAATTAT | 0.377 |
| ATTATCGA | 0.107 |
| ACACCAAG | -0.0199 |
| CGAAATCC | 0.0502 |
| ATGCATTA | 0.265 |
| AAAGATTA | 0.152 |

| Sequence | PBM E-score |
| --- | --- |
| CTATTACC | -0.0596 |
| ATTATCAC | 0.151 |
| CCATTATC | 0.0253 |
| AGTAATCA | 0.297 |
| AACACCAG | -0.0336 |
| ACGCTGAC | 0.3 |
| CATGCGCG | 0.202 |
| AACCAAGC | 0.03 |
| CGCAGCAC | 0.0114 |
| AAGGGGGT | -0.389 |
| AGCAGCGG | -0.0904 |
| ATTAGTTA | 0.362 |
| ATCAAGCC | -0.0325 |
| CCCAGCGG | -0.264 |
| CTTATCAC | 0.0836 |
| GCTTAGTA | 0.344 |
| CGCGATTA | 0.187 |
| ACCTCCGC | -0.116 |
| ACACTATC | 0.115 |
| AAATCGAA | -0.156 |
| CTCGAAGC | 0.00892 |
| AGTGCGTC | -0.0502 |

| Sequence | PBM E-score |
| --- | --- |
| GTAATCAA | 0.253 |
| GTCATGAA | 0.0483 |
| AAAGATAT | 0.277 |
| ACGGACTC | -0.0126 |
| CAATCAAC | 0.228 |
| CGTACCAG | -0.0767 |
| CAAATGGG | 0.0861 |
| TCCACGGA | 0.282 |
| ATCTTCAC | -0.0332 |
| CTACTGCC | -0.162 |
| TGCTTACA | 0.235 |
| ATTATCAA | 0.297 |
| AAGGTCGT | 0.0718 |
| CTAATCCA | 0.131 |
| ACGGCGCT | -0.0736 |
| TGTCGCAA | -0.137 |
| AAAATTCT | -0.00425 |
| CGTGCCAC | -0.091 |
| CTTGCTAC | -0.0445 |
| CAATCCTA | -0.015 |
| AAGTCCTC | -0.0441 |
| ATGTTTTC | 0.268 |

| Sequence | PBM E-score |
| --- | --- |
| GAATATAA | 0.0963 |
| GTGACTTA | 0.1 |
| GCTATCGA | -0.0158 |
| GATTACAA | 0.294 |
| CATTACAC | 0.0518 |
| CTAACCTA | -0.129 |
| CAGGATCA | -0.0245 |
| AGAATCGA | 0.0389 |
| ACGCTAGC | -0.0932 |
| CCGCGAAA | 0.0147 |
| ATTATATC | 0.0433 |
| AGTAAACA | 0.182 |
| CATAGAGC | -0.22 |
| ACCGTCTC | 0.138 |
| CTTGCTAA | -0.13 |
| ACAGCGCC | -0.0091 |
| AAGTAACA | 0.0629 |
| ACCTTTAG | -0.142 |
| GCCGCGGA | -0.00234 |
| CTTAATGA | 0.00816 |
